Results taken from PubChem BioAssay AID1347417 (National Center for Advancing Translational Sciences (NCATS), 2020).
About 5,300 (4.4%) of roughly 120,000 compounds were called active. Not shown: some 22% with an inconclusive outcome. The entries come from a sample that favours actives as a whole. A number with no mark means an inactive call. The call rests on the fitted dose curve; in most records, active means well fitted inhibition curve with a large enough effect; inconclusive means small, poorly fitted or top-dose-only effect; inactive means no such curve, though single readings can be large or run the other way.

test: qHTS Primary assay for Inhibitors of Plasmodium falciparum Dd2 growth in vitro; further: nearly all actives have a fitted effect of over 65% in size;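 on activity, negative = inhibition: plate controls were DMSO vehicle for no effect and reference drug for full effect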; settings: P. falciparum Dd2 growth, SYBR Green, 72 h; series mostly up to 28.9 µM; activity, negative = inhibition: at the top concentration
In short: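 Readout: SYBR Green fluorescence, 485 nm excitation, 535 nm emission, after ~16 h lysis at 37C. Before that, Dd2-infected red cells (2.5% hematocrit) grew 72 h with compound, 29 uM top final concentration.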
Potency means the concentration at half of the fitted maximal effect.

Row | Structure (SMILES) | activity, negative = inhibition | Potency | outcome
1 | CC(=O)N1CCN(c2ccc3nnc(-c4ccc(C)cn4)n3n2)CC1 | -4.27% [at 44.1 µM] | – | –
2 | O=C(Cn1nc(-c2ccccc2)n(CCc2ccccc2)c1=O)NC1CC1 | -4.11% | – | –
3 | Cc1cn2nc(C(=O)N3CCC(NC(=O)CCc4ccccc4)CC3)cc2c(=O)[nH]1 | – | 14.1 µM (active) | –
4 | Cc1cn2nc(C(=O)N3CCC(NC(=O)c4ccc(C#N)cc4)CC3)cc2c(=O)[nH]1 | -37.5% | – | –
5 | COC(=O)[C@@H](Cc1cccnc1)NC(=O)[C@H]1CN(S(=O)(=O)c2ccccc2)CCN1C(=O)N1CCOCC1 | -6.53% | – | –
6 | COC1C(=O)N(c2cccc(F)c2)C12CCN(C(=O)NCc1ccc(C)cc1)CC2 (centres undefined) | – | – | inactive
7 | CCS(=O)(=O)N1CCC2(CC1)CC(N1CCN(C(C)C)CC1)CCO2 (centres undefined) | 12% | – | –
8 | C=CCN1CC2(CCC1=O)CCN(C(=O)[C@H](N)Cc1ccccc1)CC2 | -4.26% | – | –
9 | O=C1CCC2(CCN(Cc3ccc4[nH]ccc4c3)CC2)CN1CCc1ccccc1 | – | 7.08 µM (active) | –
10 | Cn1cc(CN2CCN(Cc3ccccc3)CC2)ccc1=O | 13.6% | – | –
11 | COc1ccc(C(=O)N2CCCOCCNC(=O)CC2)c(OC)n1 | 5.64% | – | –
12 | CN(Cc1nc2ccsc2c(=O)[nH]1)C(=O)C1NCCc2[nH]cnc21 (centres undefined) | -11.4% | – | –
13 | COc1ccc(C(=O)N2c3ccccc3CC2c2nc(C(C)C)no2)c(OC)c1 (centres undefined) | 4.25% [at 5.79 µM] | – | –
14 | O=C(c1nc2c(o1)CCN(Cc1ccccc1F)CC2)N1CCOCC1 | -19.4% [at 44.1 µM] | – | –
15 | CN1C(=O)[C@H]2CN(Cc3ccccc3Cl)C[C@H]2C1=O | -8.61% | – | –
16 | O=C1[C@H]2CN(Cc3ccccc3F)C[C@H]2C(=O)N1CCN1CCc2ccccc2C1 | – | 5.01 µM (active) | –
17 | COCCn1cc(CN2CCN(c3ccccc3F)CC2)ccc1=O | 15.5% | – | –
18 | CCOc1ccc2c(n1)CCN(C(=O)Nc1ccc(OC)cc1C)C2 | -3.34% | – | –
19 | COc1ccc(Nc2ncc3c(n2)CCN(C(=O)OC(C)(C)C)C3)cc1 | – | 5.62 µM (active) | –
20 | CCOc1ccc2c(n1)CCN(C(=O)C(C)C)C2 | 7.45% | – | –
21 | COc1ccc(C(=O)NC2CCN(c3cc(-c4cccs4)[nH]n3)C2)cc1F (centres undefined) | -11.2% | – | –
22 | COCCc1noc(-c2ccc(NC(C)c3ncccc3C)nc2)n1 (centres undefined) | -19.9% | – | –
23 | O=C(NCC1(COc2cccnc2)C[C@@H](O)[C@@H](O)C1)C1CCCC1 (some centres undefined) | 9.87% [at 44.1 µM] | – | –
24 | O=C1CCN(Cc2ccc3c(c2)CCO3)CCOCCN1 | 2.37% | – | –
25 | O=C(c1ccccc1)N1CCOc2ccc(CN3CCc4ccccc4C3)cc2C1 | – | 7.94 µM (active) | –

Row | Structure (SMILES) | activity, negative = inhibition | Potency | outcome
26 | CCC(C)N1CCN(C(=O)CCc2ccc3c(c2)CN(C(=O)C2CC2)CCO3)CC1 (centres undefined) | -3.36% | – | –
27 | CC(C)(O)CCc1ccc(C(=O)N2CCOc3ccc(Cl)cc3C2)cc1 | -18.6% | – | –
28 | O=C(CC1CCCC1)N1CCOc2ccc(CN3CCc4ccccc4C3)cc2C1 | – | 5.01 µM (active) | –
29 | CC(C)C(=O)N1CCOc2ccc(CN3CCc4ccccc4C3)cc2C1 | – | – | inactive
30 | CC1CCC(NC(=O)CN2C(=O)NC3(CCS(=O)(=O)CC3)C2=O)CC1 (centres undefined) | 37.9% | – | –
31 | Cc1ccc(CNC(=O)c2ccc(OC3CCN(S(C)(=O)=O)CC3)c(Cl)c2)s1 | – | – | inactive
32 | CN(Cc1cccn1C)Cc1ccnn1C | – | – | inactive [at 44.1 µM]
33 | CN(Cc1ccc(-c2ccccc2)cc1)C(=O)c1ccccc1F | – | – | inactive [at 44.1 µM]
34 | O=C(O)COc1ccccc1CN1CC[C@H]2NCCC[C@]2(C(=O)O)C1 | -20.2% | – | –
35 | CC(C)=CCC1(CO)CCCN(Cc2ccccc2OCCO)C1 (centres undefined) | – | 12.6 µM (active) | –
36 | COc1ccccc1CNC(=O)CN1CCCC(CO)(CC2CC2)C1 (centres undefined) | – | – | inactive
37 | Cc1ccsc1CN1CCCCCNC(=O)[C@@H]2CCC[C@@H]21 | -7.66% | – | –
38 | CC(C)N1C[C@H](O)C[C@H]1c1nnc2n1CCN(C(=O)CCCc1ccccc1)C2 | – | – | inactive; activator; fitted 3.9811 uM
39 | COc1ccc(-c2cc(N3CCC(NC(=O)c4cccc(C)c4)CC3)n[nH]2)cc1 | -10.2% | – | –
40 | COc1ccc(-c2cc(N3CCC(NC(=O)c4ccc5c(c4)OCO5)CC3)n[nH]2)cc1 | -9.02% | – | –
41 | O=C(NC1CCCN(c2cc(-c3ccc(Cl)cc3)[nH]n2)C1)c1ccccc1F (centres undefined) | -8.5% | – | –
42 | COc1ccc(-c2cc(N3CCCC(NC(=O)c4ccsc4)C3)n[nH]2)cc1 (centres undefined) | -8.18% | – | –
43 | COc1ccc(-c2cc(N3CCC(NC(=O)c4ccoc4)CC3)n[nH]2)cc1 | – | 0.794 µM (active) | –
44 | COc1ccc(-c2cc(N3CCCC(NC(=O)c4cc(F)ccc4Cl)C3)n[nH]2)cc1 (centres undefined) | – | 8.91 µM (active) | –
45 | COc1cccc(C(=O)N2CCC(N3C[C@H](O)C[C@H]3C(=O)N3CCC(N4CCCCC4)CC3)CC2)c1 | -23% | – | –
46 | CC(C)Cc1ccc(S(=O)(=O)N2CCCC2c2nncn2Cc2ccncc2)cc1 (centres undefined) | -22.2% | – | –
47 | CCC(CC)C(=O)N[C@@H](Cn1cc(-c2ccccc2F)c(=O)[nH]c1=O)C(=O)O | -2.36% [at 44.1 µM] | – | –
48 | CN(Cc1cccnc1)c1nc2c(c(=O)[nH]1)CCN(Cc1cc(F)ccc1F)CC2 | 14.7% [at 5.79 µM] | – | –
49 | COc1ccc(-c2onc(C)c2C(=O)NCc2ccc3c(c2)OCO3)cc1 | -0.949% | – | –
